From article PMC7862700, “An all-to-all approach to the identification of sequence-specific readers for epigenetic DNA modifications on cytosine”

Experiments:
Assay in all cases: DAPPL (digital affinity profiling via proximity ligation, sequencing); 10 mM Tris-HCl pH 7.5, 50 mM NaCl, 1 mM DTT, 4% glycerol, room temperature, 30 min; GST-TFs on glutathione beads, 16-mer random dsDNA library, 0.1% formaldehyde crosslink after washing; high values mean tight binding
[1] = molecular target: T1, FEV (Homo sapiens, UniProt Q99581 1-238); settings: protein: recombinant; tags: N-terminal GST; dsDNA, one strand shown
T1 sequence: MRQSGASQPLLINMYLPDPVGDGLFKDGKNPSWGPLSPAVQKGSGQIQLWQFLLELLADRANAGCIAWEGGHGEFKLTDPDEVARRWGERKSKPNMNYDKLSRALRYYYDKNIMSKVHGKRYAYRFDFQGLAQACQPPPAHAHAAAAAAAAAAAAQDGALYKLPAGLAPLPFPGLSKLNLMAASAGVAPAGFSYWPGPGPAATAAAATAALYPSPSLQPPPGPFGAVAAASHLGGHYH
Procedure, shortened: (§1)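 Yeast served to express human transcription factors as GST fusions, which were then captured on glutathione beads and labelled with DNA barcodes. Pooled with a tag-only sample, they were incubated with 200 nmole of a 16-mer random double-stranded DNA library for 30 min at room temperature in Tris/NaCl/DTT/glycerol buffer, washed, crosslinked with 0.1% formaldehyde, ligated by proximity, amplified by PCR and sequenced. Dividing each hexamer's read frequency for a factor by its frequency for the tag-only sample gives the binding signal.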

[2] = molecular target: ETV5 (Homo sapiens, UniProt P41161 1-510); settings: protein: recombinant; tags: N-terminal GST; dsDNA, one strand shown
ETV5, sequence (P41161 whole entry): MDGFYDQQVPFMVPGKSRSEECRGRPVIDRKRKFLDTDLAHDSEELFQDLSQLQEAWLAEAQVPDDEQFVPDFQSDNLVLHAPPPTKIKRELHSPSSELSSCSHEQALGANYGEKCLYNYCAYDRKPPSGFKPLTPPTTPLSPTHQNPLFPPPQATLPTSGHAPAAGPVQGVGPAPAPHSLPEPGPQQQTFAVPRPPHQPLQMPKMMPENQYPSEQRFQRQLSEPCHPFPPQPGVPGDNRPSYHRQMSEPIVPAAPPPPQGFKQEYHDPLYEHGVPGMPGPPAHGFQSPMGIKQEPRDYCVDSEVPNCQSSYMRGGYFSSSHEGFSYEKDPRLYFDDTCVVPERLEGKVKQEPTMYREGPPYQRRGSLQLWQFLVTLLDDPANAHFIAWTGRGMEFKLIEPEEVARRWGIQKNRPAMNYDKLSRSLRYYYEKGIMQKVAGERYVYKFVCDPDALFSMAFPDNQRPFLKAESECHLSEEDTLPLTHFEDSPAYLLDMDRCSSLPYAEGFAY
Procedure, shortened: as §1

[3] = molecular target: HSF1 (Homo sapiens, UniProt Q00613 1-529); settings: protein: recombinant; tags: N-terminal GST; chain copies: 3; dsDNA, one strand shown
HSF1, sequence (Q00613 whole entry): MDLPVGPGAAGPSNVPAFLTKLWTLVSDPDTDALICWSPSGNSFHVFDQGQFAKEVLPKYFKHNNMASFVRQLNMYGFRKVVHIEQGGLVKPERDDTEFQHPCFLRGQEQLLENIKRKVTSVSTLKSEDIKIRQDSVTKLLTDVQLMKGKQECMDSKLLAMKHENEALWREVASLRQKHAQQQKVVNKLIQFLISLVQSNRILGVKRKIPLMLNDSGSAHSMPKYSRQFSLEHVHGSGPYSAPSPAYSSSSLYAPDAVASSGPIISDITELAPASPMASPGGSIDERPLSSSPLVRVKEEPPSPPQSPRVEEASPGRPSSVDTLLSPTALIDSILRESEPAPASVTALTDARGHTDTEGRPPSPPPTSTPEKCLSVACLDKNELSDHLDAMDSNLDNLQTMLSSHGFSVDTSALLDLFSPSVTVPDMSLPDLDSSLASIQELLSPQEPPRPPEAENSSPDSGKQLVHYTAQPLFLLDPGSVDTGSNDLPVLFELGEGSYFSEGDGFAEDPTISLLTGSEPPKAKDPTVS
Procedure, shortened: as §1

[4] = molecular target: T2, SPIC (Homo sapiens, UniProt Q8N5J4 1-248); settings: protein: recombinant; tags: N-terminal GST; dsDNA, one strand shown
T2 sequence: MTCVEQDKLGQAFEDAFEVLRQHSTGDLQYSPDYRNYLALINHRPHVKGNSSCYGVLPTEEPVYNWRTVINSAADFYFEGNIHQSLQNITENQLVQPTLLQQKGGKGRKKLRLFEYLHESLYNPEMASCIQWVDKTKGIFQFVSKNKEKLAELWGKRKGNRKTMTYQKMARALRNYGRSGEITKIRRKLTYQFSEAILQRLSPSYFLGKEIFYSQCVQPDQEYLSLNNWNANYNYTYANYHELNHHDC
Procedure, shortened: as §1

[5] = molecular target: ELF4 (Homo sapiens, UniProt Q99607 1-663); settings: protein: recombinant; tags: N-terminal GST; dsDNA, one strand shown
ELF4, sequence (Q99607 whole entry): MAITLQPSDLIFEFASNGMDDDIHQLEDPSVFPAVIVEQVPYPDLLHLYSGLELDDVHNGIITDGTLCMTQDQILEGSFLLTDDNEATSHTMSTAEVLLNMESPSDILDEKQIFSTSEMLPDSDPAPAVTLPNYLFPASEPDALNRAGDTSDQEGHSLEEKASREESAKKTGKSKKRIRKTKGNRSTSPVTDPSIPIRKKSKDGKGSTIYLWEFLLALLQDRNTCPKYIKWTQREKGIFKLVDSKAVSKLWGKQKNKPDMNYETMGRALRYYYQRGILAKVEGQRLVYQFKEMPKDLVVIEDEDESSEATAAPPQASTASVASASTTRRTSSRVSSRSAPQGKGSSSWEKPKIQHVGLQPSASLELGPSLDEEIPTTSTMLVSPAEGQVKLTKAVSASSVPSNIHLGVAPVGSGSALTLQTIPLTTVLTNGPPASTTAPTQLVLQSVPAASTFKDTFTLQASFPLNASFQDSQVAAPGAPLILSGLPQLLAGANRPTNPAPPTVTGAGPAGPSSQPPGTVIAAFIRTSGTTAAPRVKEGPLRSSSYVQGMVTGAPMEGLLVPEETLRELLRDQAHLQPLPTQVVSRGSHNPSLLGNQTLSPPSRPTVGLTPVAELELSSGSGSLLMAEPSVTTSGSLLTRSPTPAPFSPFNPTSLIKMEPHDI
Procedure, shortened: as §1

[6] = molecular target: T3, ELK4 (Homo sapiens, UniProt P28324-2 1-405); settings: protein: recombinant; tags: N-terminal GST; dsDNA, one strand shown
T3 sequence: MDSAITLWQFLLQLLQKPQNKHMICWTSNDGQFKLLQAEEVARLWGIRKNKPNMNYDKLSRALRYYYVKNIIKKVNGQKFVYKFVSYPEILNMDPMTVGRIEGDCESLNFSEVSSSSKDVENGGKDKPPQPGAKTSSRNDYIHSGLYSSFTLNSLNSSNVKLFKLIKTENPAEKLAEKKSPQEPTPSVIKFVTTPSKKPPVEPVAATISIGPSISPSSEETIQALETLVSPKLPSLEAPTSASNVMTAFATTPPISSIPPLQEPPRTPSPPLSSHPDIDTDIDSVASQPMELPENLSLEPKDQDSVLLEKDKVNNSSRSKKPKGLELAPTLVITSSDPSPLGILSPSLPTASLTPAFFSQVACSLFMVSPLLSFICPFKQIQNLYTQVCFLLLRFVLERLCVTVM
Procedure, shortened: as §1

[7] = molecular target: T4, ETV2 (Homo sapiens, UniProt O00321 1-342); settings: protein: recombinant; tags: N-terminal GST; dsDNA, one strand shown
T4 sequence: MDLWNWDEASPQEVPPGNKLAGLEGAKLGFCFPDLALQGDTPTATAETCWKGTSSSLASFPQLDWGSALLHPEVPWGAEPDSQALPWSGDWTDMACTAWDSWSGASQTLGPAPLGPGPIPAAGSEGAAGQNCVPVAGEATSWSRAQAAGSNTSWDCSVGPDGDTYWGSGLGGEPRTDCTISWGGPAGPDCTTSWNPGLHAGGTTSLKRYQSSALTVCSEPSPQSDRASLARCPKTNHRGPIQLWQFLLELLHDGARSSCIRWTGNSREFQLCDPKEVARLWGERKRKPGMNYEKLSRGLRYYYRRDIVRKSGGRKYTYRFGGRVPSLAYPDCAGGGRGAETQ
Procedure, shortened: as §1

[8] = molecular target: CRX (Homo sapiens, UniProt O43186 1-299); settings: protein: recombinant; tags: N-terminal GST; dsDNA, one strand shown
CRX, sequence (O43186 whole entry): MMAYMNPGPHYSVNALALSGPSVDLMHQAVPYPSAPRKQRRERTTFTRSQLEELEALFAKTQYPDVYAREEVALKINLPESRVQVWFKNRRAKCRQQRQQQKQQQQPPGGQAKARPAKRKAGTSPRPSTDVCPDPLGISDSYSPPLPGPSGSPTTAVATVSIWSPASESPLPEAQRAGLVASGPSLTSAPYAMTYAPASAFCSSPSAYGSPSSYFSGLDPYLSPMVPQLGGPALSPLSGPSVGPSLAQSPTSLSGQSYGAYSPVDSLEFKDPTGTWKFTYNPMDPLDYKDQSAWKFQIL
Procedure, shortened: as §1

[9] = molecular target: ETV1 (Homo sapiens, UniProt P50549 1-477); settings: protein: recombinant; tags: N-terminal GST; dsDNA, one strand shown
ETV1, sequence (P50549 whole entry): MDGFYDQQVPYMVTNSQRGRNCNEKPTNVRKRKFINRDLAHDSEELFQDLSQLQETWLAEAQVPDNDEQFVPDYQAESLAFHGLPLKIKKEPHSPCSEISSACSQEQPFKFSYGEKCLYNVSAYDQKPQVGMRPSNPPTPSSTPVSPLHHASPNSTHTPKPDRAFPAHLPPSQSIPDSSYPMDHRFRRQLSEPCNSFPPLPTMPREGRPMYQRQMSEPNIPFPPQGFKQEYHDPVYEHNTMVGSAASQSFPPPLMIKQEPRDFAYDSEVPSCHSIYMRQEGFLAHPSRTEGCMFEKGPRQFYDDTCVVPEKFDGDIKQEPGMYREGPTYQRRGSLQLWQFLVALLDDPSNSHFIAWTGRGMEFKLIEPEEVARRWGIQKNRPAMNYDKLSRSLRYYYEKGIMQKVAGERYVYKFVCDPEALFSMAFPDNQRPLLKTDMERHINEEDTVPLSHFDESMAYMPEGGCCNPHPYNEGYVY
Procedure, shortened: as §1

[10] = molecular target: T5, ERF (Homo sapiens, UniProt P50548 1-548); settings: protein: recombinant; tags: N-terminal GST; dsDNA, one strand shown
T5 sequence: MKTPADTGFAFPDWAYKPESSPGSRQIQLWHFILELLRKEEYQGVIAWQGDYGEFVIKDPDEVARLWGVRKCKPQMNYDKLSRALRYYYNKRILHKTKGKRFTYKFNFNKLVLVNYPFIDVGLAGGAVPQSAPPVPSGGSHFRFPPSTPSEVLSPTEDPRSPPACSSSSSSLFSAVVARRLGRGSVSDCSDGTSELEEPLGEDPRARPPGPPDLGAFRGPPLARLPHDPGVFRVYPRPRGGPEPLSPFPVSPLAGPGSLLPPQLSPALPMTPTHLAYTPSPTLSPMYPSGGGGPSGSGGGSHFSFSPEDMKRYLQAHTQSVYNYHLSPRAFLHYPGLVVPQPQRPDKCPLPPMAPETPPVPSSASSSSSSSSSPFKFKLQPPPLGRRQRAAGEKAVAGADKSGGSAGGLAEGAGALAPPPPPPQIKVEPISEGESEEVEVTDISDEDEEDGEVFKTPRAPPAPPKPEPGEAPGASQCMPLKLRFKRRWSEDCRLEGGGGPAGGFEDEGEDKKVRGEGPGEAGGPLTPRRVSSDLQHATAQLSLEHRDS
Procedure, shortened: as §1

[11] = molecular target: T6, ETV3L (Homo sapiens, UniProt Q6ZN32 1-361); settings: protein: recombinant; tags: N-terminal GST; dsDNA, one strand shown
T6 sequence: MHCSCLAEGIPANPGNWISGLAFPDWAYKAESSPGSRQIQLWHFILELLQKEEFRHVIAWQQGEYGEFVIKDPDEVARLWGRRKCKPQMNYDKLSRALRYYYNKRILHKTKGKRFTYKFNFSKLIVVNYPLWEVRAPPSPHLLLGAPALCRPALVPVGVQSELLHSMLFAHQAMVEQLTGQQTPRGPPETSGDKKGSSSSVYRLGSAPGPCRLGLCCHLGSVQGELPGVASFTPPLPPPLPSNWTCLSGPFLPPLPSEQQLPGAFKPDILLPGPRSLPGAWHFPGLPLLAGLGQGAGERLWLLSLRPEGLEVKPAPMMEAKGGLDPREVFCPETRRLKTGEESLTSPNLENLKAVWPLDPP
Procedure, shortened: as §1

[12] = molecular target: T7, ETS2 (Homo sapiens, UniProt P15036 1-469); settings: protein: recombinant; tags: N-terminal GST; dsDNA, one strand shown
T7 sequence: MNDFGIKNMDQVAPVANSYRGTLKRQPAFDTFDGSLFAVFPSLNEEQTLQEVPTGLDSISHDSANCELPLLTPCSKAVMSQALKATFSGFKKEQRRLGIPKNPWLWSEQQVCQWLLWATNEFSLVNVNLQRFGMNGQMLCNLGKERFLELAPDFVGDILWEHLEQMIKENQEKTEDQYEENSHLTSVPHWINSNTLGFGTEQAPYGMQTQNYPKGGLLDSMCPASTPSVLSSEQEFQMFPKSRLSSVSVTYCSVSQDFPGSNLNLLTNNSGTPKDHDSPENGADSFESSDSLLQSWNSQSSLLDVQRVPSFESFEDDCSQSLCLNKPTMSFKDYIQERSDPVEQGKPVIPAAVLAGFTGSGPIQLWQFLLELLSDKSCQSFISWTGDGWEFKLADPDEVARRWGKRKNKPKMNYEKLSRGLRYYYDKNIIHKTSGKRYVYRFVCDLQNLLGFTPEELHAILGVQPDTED
Procedure, shortened: as §1

[13] = molecular target: T8, SPDEF (Homo sapiens, UniProt O95238 1-335); settings: protein: recombinant; tags: N-terminal GST; dsDNA, one strand shown
T8 sequence: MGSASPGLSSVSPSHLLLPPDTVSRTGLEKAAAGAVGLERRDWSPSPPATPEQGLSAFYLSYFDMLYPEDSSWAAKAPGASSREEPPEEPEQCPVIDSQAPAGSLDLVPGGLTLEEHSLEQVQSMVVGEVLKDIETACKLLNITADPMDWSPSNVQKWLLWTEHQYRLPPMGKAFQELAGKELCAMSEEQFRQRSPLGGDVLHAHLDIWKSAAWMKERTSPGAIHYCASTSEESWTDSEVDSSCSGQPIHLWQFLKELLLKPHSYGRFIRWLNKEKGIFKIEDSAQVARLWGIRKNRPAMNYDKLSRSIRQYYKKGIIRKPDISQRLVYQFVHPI
Procedure, shortened: as §1

[14] = molecular target: T9, ETV7 (Homo sapiens, UniProt Q9Y603 1-341); settings: protein: recombinant; tags: N-terminal GST; dsDNA, one strand shown
T9 sequence: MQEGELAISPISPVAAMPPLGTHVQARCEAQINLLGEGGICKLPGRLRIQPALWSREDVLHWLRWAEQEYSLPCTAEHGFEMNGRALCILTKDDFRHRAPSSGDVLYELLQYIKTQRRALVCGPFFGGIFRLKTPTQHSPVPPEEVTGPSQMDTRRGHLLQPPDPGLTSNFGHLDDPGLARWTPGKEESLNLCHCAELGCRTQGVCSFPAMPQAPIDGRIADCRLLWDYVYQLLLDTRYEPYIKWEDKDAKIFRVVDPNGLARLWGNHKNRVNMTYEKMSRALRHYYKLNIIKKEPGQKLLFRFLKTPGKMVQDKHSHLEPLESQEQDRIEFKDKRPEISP
Procedure, shortened: as §1

[15] = molecular target: T10, ELF5 (Homo sapiens, UniProt Q9UKW6-2 1-255); settings: protein: recombinant; tags: N-terminal GST; dsDNA, one strand shown
T10 sequence: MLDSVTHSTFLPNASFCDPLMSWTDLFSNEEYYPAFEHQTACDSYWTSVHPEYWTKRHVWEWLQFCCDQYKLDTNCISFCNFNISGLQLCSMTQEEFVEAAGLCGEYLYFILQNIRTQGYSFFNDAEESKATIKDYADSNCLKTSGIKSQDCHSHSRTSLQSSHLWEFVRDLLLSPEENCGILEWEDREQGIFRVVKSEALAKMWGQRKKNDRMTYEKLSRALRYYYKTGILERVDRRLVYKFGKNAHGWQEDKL
Procedure, shortened: as §1

[16] = molecular target: T11, ETV3 (Homo sapiens, UniProt P41162-2 1-143); settings: protein: recombinant; tags: N-terminal GST; dsDNA, one strand shown
T11 sequence: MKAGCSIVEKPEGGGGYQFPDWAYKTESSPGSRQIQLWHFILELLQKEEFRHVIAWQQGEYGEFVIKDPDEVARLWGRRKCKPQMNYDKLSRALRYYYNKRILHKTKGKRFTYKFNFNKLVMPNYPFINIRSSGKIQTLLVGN
Procedure, shortened: as §1

[17] = molecular target: ETV6 (Homo sapiens, UniProt P41212 1-452); settings: protein: recombinant; tags: N-terminal GST; dsDNA, one strand shown
ETV6, sequence (P41212 whole entry): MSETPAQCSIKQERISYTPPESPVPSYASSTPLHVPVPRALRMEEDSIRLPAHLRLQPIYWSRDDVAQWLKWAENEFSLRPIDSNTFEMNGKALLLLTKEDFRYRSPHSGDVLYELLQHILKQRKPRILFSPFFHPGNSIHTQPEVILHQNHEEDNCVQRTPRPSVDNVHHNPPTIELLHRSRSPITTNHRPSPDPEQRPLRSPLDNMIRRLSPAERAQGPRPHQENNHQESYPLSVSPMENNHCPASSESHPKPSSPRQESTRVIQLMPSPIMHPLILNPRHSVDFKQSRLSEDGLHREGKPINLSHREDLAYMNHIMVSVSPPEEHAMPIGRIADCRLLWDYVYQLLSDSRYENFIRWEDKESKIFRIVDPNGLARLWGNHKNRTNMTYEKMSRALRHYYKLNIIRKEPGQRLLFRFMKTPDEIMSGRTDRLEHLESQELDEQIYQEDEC
Procedure, shortened: as §1

TCCACC
binding signal [1]: 1.3 fold enrichment (6-mer frequency, TF over GST control) | binding signal [2]: 1.16 fold enrichment (6-mer frequency, TF over GST control) | binding signal [3]: 1.13 fold enrichment (6-mer frequency, TF over GST control) | binding signal [4]: 1.03 fold enrichment (6-mer frequency, TF over GST control) | binding signal [5]: 1.19 fold enrichment (6-mer frequency, TF over GST control) | binding signal [6]: 1.19 fold enrichment (6-mer frequency, TF over GST control) | binding signal [7]: 1.27 fold enrichment (6-mer frequency, TF over GST control) | binding signal [8]: 1.04 fold enrichment (6-mer frequency, TF over GST control) | binding signal [9]: 1.13 fold enrichment (6-mer frequency, TF over GST control) | binding signal [10]: 1.25 fold enrichment (6-mer frequency, TF over GST control) | binding signal [11]: 1.22 fold enrichment (6-mer frequency, TF over GST control) | binding signal [12]: 1.21 fold enrichment (6-mer frequency, TF over GST control) | binding signal [13]: 1.1 fold enrichment (6-mer frequency, TF over GST control) | binding signal [14]: 1.12 fold enrichment (6-mer frequency, TF over GST control) | binding signal [15]: 1.19 fold enrichment (6-mer frequency, TF over GST control) | binding signal [16]: 1.29 fold enrichment (6-mer frequency, TF over GST control) | binding signal [17]: 1.26 fold enrichment (6-mer frequency, TF over GST control)
